Data: PubChem BioAssay AID588596 (NMMLSC, 2011)
Potency and affinity values are given separately. The source made the active and inactive calls. No rule for the calls is given here.

Experiment: yeast V-ATPase proton pumping modulator potency, dose response, S. cerevisiae, pHLuorin, cherry pick 1 (AID 588596)
Settings: S. cerevisiae pHLuorin vacuolar pH fluorescence; series mostly up to 33.1 µM; response, % activation: at the top concentration

response, % activation, inactive:
O=C(N1CCCC1)C12CCC3CC(CC(C3)C1)C2 -5%, Cc1cccc(N=Cc2[nH]c3ccc(Br)c(Cl)c3c2O)c1 -0.84%, O=C(CCSC1=NCCCN1)c1ccc(F)cc1 12.9%, CCOC(=O)Cn1c(=O)c(-c2cc(Br)ccc2N)nc2ccccc21 14.8%
